Data on 15 molecules can be found in PubChem BioAssay (NCI).

Compounds without any hit were thinned out: in the full panel of roughly 83,000, 20% have a hit.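 The endpoint reported here, percent growth, reads 100 for growth as untreated, 0 for no net growth and -100 for all cells dead.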 A number with no mark means an inactive call. The source made the active and inactive calls. The calls were made as follows: active = growth percent below 10; inactive = the rest.

Some test systems named below: T-47D breast; BT-549 breast; MDA-MB-435 melanoma; SW-620 colon; MCF7 breast; HCT-116 colon; HCC-2998 colon; KM12 colon.
Holding throughout (test): NCI-60 one-dose screen, 48 h (100 = growth as untreated, 0 = no growth, -100 = all killed)
What all share (settings): 10 µM unless noted

Turning to `COc1ccc2c(c1)O/C(=C/c1ccc(OCC(=O)c3ccccc3)cc1)C2=O`, the growth was 97.4% with T-47D breast; 119% in the test with BT-549 breast; 87% in the test on MDA-MB-435 melanoma; 131% in the test with SW-620 colon; 118% in the test on MCF7 breast; 94.1% with HCT-116 colon. Also, the values for the growth in the test on HCC-2998 colon and in the test with KM12 colon were 114% and 105%, respectively.

For the molecule `Oc1ccc(CN2CCC(N3CCOCC3)CC2)c2cccnc12`, the growth with T-47D breast was 16.3%; with BT-549 breast, 29.8%; in the test with MDA-MB-435 melanoma, 16.3%; in the test on SW-620 colon, 22%; with MCF7 breast it was 9.1% (active); in the test with HCT-116 colon, 9.68% (active). The growth in the test with HCC-2998 colon was 51.5%; in the test with KM12 colon, 20.9%.

In the case of `COc1ccc(CN2C(=O)C(Cl)=C(Nc3cccc(C(F)(F)F)c3)C2=O)cc1`, the growth in the test on T-47D breast is 60.8%; in the test on BT-549 breast, 26.3%; in the test with MDA-MB-435 melanoma, 25.5%; in the test with SW-620 colon, 28.8%; in the test with MCF7 breast, 29.5%; in the test with HCT-116 colon, 28.9%. Moreover, the values for the growth in the test with HCC-2998 colon and in the test with KM12 colon were 53.2% and 70.2%, respectively.

Turning to `c1ccc(-c2nc([P+](c3ccccc3)(c3ccccc3)c3ccccc3)c(N3CCOCC3)o2)cc1`, the growth is -3.03% (active) in the test with T-47D breast; -5.41% (active) in the test with BT-549 breast; -1.04% (active) with MDA-MB-435 melanoma; 14.4% in the test with SW-620 colon; 2.94% (active) in the test with MCF7 breast; 2.08% (active) in the test with HCT-116 colon. Further, the growth with HCC-2998 colon is 26.5%; in the test with KM12 colon, -1.22% (active).

As to `CCCCCc1nc2c(c3c1CCCC3)CCCC2`, the growth in the test with T-47D breast was 71.9%; in the test on BT-549 breast, 115%; in the test with MDA-MB-435 melanoma, 99.7%; with SW-620 colon, 89.9%; with MCF7 breast it was 66.9%; with HCT-116 colon, 48.8%. Further, the growth was 87.8% in the test with HCC-2998 colon and 88.3% in the test with KM12 colon.

`Cc1occc1-c1n[nH]c(=S)n1N1C(=O)CSC1=S`: the growth in the test with T-47D breast is 104%; in the test with BT-549 breast, 108%; in the test on MDA-MB-435 melanoma it was 99.5%; with SW-620 colon it was 94.8%; in the test on MCF7 breast, 94.4%; in the test on HCT-116 colon, 105%. Besides, the growth in the test on HCC-2998 colon was 112%; with KM12 colon it was 99%.

`COc1cccc(-c2nn(-c3ccccc3)cc2-c2ccnc(NCCNC(=O)c3ccccc3)c2)c1`: the growth in the test with T-47D breast was 19.4%; with BT-549 breast, 38.4%; with MDA-MB-435 melanoma, 65.4%; in the test with SW-620 colon, 77.2%; in the test on MCF7 breast it was 62.5%; with HCT-116 colon it was 44.3%. The growth in the test with HCC-2998 colon is 71.2%; with KM12 colon, 57.3%.

As to `C=C(C)[C@@H]1CC[C@]2(C)[C@H](CC=C3[C@@H]4CC(C)(C)CC[C@]4(C(N)=O)CC[C@]32C)[C@@]1(C)CCC#N`, the growth was 10.4% in the test with T-47D breast; 17.7% with BT-549 breast; 17.7% with MDA-MB-435 melanoma; 22.1% in the test on SW-620 colon; 6.71% (active) in the test on MCF7 breast; 9.92% (active) in the test on HCT-116 colon. The growth in the test on HCC-2998 colon is 44.7%; in the test on KM12 colon it was 20.7%.

Take `Cc1ccc(-n2nc3c(c(C#N)c2=O)CC(c2ccccc2Cl)C([N+](=O)[O-])=C3O)cc1` (stereo not given): the growth in the test on T-47D breast is 73.4%; in the test with BT-549 breast, 103%; in the test on MDA-MB-435 melanoma it was 102%; with SW-620 colon, 109%; in the test with MCF7 breast it was 94%; in the test with HCT-116 colon it was 63.8%. Further, the values for the growth in the test with HCC-2998 colon and with KM12 colon were 113% and 106%, respectively.

Take `COc1ccc(-c2nc(SCCC(C)C)nc(N/N=C\c3ccccc3O)c2C#N)cc1`: the growth with T-47D breast is 83.9%; in the test with BT-549 breast, 100%; in the test with MDA-MB-435 melanoma it was 87.8%; in the test with SW-620 colon, 72.1%; in the test with MCF7 breast, 79%; with HCT-116 colon it was 71%. Besides, the growth with HCC-2998 colon is 104%; in the test with KM12 colon, 91.4%.

With `C#Cc1cccc(NC(=O)c2ccc(NC(=O)CCl)cc2)c1`, the growth is 19.1% [8.25 µM] with T-47D breast; -44.8% [8.25 µM] (active) in the test with BT-549 breast; -4.26% [8.25 µM] (active) with MDA-MB-435 melanoma; -75.5% [8.25 µM] (active) with SW-620 colon; 4.22% [8.25 µM] (active) in the test on MCF7 breast; -30.3% [8.25 µM] (active) in the test with HCT-116 colon. In addition, the growth was 92.8% [8.25 µM] with HCC-2998 colon and 37.9% [8.25 µM] with KM12 colon.

For the molecule `Cn1cc(-c2csc(-c3ccccc3)n2)c2cccnc21`, the growth with T-47D breast is -45.4% [100 µM] (active); in the test on BT-549 breast, -39.4% [100 µM] (active); with MDA-MB-435 melanoma, -45.2% [100 µM] (active); in the test with SW-620 colon, -34.1% [100 µM] (active); with MCF7 breast, -44.7% [100 µM] (active); in the test on HCT-116 colon it was -76.9% [100 µM] (active). For the same molecule, the growth in the test with HCC-2998 colon was -79.3% [100 µM] (active); in the test on KM12 colon, -68.6% [100 µM] (active).

`O=C(Nc1cccc(Cl)c1)c1cc(N=Nc2ccc([N+](=O)[O-])cc2Cl)ccc1O`: the growth with T-47D breast was 53.6%; with BT-549 breast, 81%; with MDA-MB-435 melanoma it was 90.5%; in the test with SW-620 colon, 86.1%; in the test with MCF7 breast, 32%; in the test with HCT-116 colon, 52.9%. Besides, the figures for the growth with HCC-2998 colon and in the test on KM12 colon were 45.8% and 93.7%, respectively.

Consider `Cc1nn(-c2ccccc2)c2nc3c(c(-c4ccc(Cl)cc4)c12)CNC1(CCSCC1)N3`, for which the growth with T-47D breast is 84.3%; in the test with BT-549 breast, 109%; with MDA-MB-435 melanoma, 99.8%; in the test with SW-620 colon, 92.8%; in the test on MCF7 breast, 93%; in the test with HCT-116 colon, 90.7%. The values for the growth with HCC-2998 colon and in the test on KM12 colon were 101% and 98.3%, respectively.

In the case of `COc1cccc(-c2nc3sccn3c2-c2ccnc(NCCNS(=O)(=O)c3cccc(F)c3)c2)c1`, the growth was -2.17% (active) with T-47D breast; -6.02% (active) with BT-549 breast; 43.8% with MDA-MB-435 melanoma; 51.9% in the test with SW-620 colon; 37.7% in the test with MCF7 breast; 24.5% with HCT-116 colon. Also, the values for the growth in the test with HCC-2998 colon and in the test with KM12 colon were 52% and 27.3%, respectively.
